# In PubChem BioAssay (Tox21):
# Results filed as inconclusive are left out. Active and inactive are the calls of the source. Calls follow the shape of the dose curve; as a rule, active = well fitted inhibition curve with a large enough effect in the signal ratio in the repeat runs (not every such curve was filed as active); inconclusive = weak or mixed curves, or effect the other way; inactive = no such curve, though single readings can be large or run the other way; the % refers to the signal ratio.
# Target: Peroxisome proliferator-activated receptor delta (Homo sapiens) (UniProt Q03181)
# Sequence (Q03181 whole entry, looked up): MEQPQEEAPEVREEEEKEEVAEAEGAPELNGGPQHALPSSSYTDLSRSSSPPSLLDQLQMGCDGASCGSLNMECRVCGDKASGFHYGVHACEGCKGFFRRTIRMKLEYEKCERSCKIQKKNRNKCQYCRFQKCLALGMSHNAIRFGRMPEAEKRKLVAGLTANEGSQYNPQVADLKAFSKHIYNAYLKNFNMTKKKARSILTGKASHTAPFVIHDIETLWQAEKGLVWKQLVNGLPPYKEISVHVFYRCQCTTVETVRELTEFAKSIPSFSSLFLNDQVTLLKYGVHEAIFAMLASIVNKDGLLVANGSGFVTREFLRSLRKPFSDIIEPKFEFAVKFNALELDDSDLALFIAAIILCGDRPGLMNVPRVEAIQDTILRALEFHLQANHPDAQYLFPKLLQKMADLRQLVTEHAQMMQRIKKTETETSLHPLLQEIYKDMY
# Test: qHTS assay to identify small molecule antagonists of the peroxisome proliferator-activated receptor delta (PPARd) signaling pathway (AID 743215);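 also: cells stimulated with agonist L165041 at 300 nM final during compound exposure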
# Conditions: HEK293H PPARd-UAS-bla, beta-lactamase FRET ratio, antagonist, 17 h; series mostly up to 62 µM
# Outline: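 PPARd UAS-bla HEK293H cells were pre-incubated 5 h at 37 C, then given test compounds in DMSO plus agonist L165041 (300 nM final). After 17 h at 37 C, beta-lactamase FRET substrate was added; fluorescence read after 2 h at room temperature.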
row,SMILES,outcome
1,CC(=O)O[C@H]1C[C@@H]2CC[C@@H]3[C@H](CC[C@@]4(C)[C@H]3C[C@H]([N+]3(C)CCCCC3)[C@@H]4OC(C)=O)[C@@]2(C)C[C@@H]1N1CCCCC1,inactive
2,CC(=O)NCCCS(=O)(=O)O,inactive
3,CCCCC(CC)(CO)CO,inactive
4,N#CCCNCCC#N,inactive
5,CCCCOC(=O)c1ccccc1C(=O)OCC(CC)CCCC (centres undefined),inactive
6,CCOc1ccc2[nH]cc(C(=O)NCc3ccccc3)c(=O)c2n1,inactive
7,CC(=O)Nc1ccc(/C=N/NC(N)=S)cc1,inactive
8,CCCC[C@H]1CN(CC2CCOCC2)C(=O)OC12CCN(C1(C)CCN(C(=O)c3c(C)ncnc3C)CC1)CC2,inactive
9,CCCCOC(O)CC (centres undefined),inactive
10,CCCCc1cc2ccccc2c(OCCN(C)C)n1,inactive
11,O=c1[nH]cnc2ccccc12,inactive
12,CC(C)c1ccccc1C(C)C,inactive
13,N#CCc1cccc(C(F)(F)F)c1,inactive
14,CNS(=O)(=O)Cc1ccc2[nH]cc(CCN(C)C)c2c1,inactive
15,CCN1CCC[C@H]1CNC(=O)c1c(OC)ccc(Br)c1OC,inactive
16,N[C@H]1C(O)O[C@H](CO)[C@H](O)[C@@H]1O (some centres undefined),inactive
17,CC(C)(C)c1cc(CCC(=O)OCC(COC(=O)CCc2cc(C(C)(C)C)c(O)c(C(C)(C)C)c2)(COC(=O)CCc2cc(C(C)(C)C)c(O)c(C(C)(C)C)c2)COC(=O)CCc2cc(C(C)(C)C)c(O)c(C(C)(C)C)c2)cc(C(C)(C)C)c1O,inactive
18,CCOC(=O)CC(=O)c1cc(F)c(Cl)nc1Cl,inactive
19,CCN(CC)C(C)=O,inactive
